Pf Dd2 growth: Plasmodium falciparum Dd2 growth inhibition. Potency, µM (series often up to 28.9 µM), for the others: top-dose activity, negative = inhibition, actives largely listed as inhibitors. P. falciparum Dd2 growth, SYBR Green, 72 h. 4.3% of 120,000 active. AID 1347417; active = well fitted inhibition curve with a large enough effect;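 note: plate controls were DMSO vehicle for no effect and reference drug for full effect; nearly all actives have a fitted effect of over 65% in size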
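Infected erythrocytes (Dd2, 0.3% parasitemia, 2.5% hematocrit final) are added to compound in RPMI-1640/Albumax II medium, grown 72 h at 37C in low oxygen, then lysed with saponin/Triton-X containing SYBR Green and read by fluorescence.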
* = called active by the depositor; i = inactive; [ ] = dose if it differs, or a comment. The entries come from a sample that favours hits as a whole. Potency is the fitted concentration of half-maximal effect.

SMILES	Pf Dd2 growth
N#Cc1ccc(C(=O)N[C@H]2[C@H](O)[C@H](O)C[C@@H]2c2cccnc2)cc1	29.2%[44.1 µM]
O=C(Oc1ccccc1)N1CCC(Oc2cnc3c(ccn3-c3cncnc3)c2)CC1	i
O=C(c1cccc(=O)[nH]1)N1CCCC(c2n[nH]c(=O)n2-c2ccccc2)C1 (stereo not given)	14.9%
CCOC(=O)N1CCC(NC(=O)c2ccc3c(c2)N(Cc2cccc(C)c2)C(=O)c2ccccc2S3(=O)=O)CC1	11.2µM*
CC1CCN(Cc2nnnn2CC(=O)N(Cc2ccncc2)CC2CCCO2)CC1 (stereo not given)	2.2%
COc1nc2c(cc1CNC(=O)[C@@H](N)CO)C(=O)N(CCc1ccccn1)C2	-4.6%
CC(C)CN(CC(C)C)CC(O)Cn1cc(/C=C/C(=O)c2ccccc2)c2ccccc21 (stereo not given)	2.51µM*
COC(=O)[C@@H]1Cc2ncn(Cc3ccc(Cl)cc3)c2CN1S(=O)(=O)c1cccs1	-26.1%
O=C(c1ccco1)c1cn(CCOc2ccc(F)cc2)c2ccccc12	1.26µM*
COc1cccc(-c2ccc(NC(=O)C3CCCN(Cc4cc(C(C)C)n[nH]4)C3)cc2)c1 (stereo not given)	11.2µM*
Cc1cc2c(SCC(=O)N3CC[C@@](C)(O)[C@@H](O)C3)ncnc2s1	-19.1%
Cc1cccc(NC(=O)Cn2ccn3nc(-c4ccccc4)c(CO)c3c2=O)c1C	i
CCOC(=O)c1ccc(NC(=O)c2cn(-c3ccccc3)nc2-c2ccc(Br)cc2)cc1	0.6%
COc1ccccc1Cc1nc2ccccc2nc1SCC(=O)N1CCCCC1	-6.3%
Cc1ccc(-n2cc(CN3CCCCC3C(N)=O)c(-c3cccc(C)c3)n2)cc1 (stereo not given)	11.2µM*
O=C1NC(=NC2CCCCC2)C2(CCN(CC3CC3)CC2)N1c1cc(F)cc(F)c1	-25.2%
CCOc1ccc(NC(=O)NCc2c(-n3cccc3)sc3c2CCCC3)cc1	30.4%
CCc1ccc(N2CC(c3noc(-c4cc(OC)c(OC)c(OC)c4)n3)CC2=O)cc1 (stereo not given)	10.0%
Cc1ccc(CN2CCC(CNC(=O)Nc3ccccc3F)CC2)cc1	i
CCc1ccc(-c2cn3c(n2)sc2cc(C(=O)NC4CCCCCC4)ccc23)cc1	8.0%
CN1CCN(c2cc(=O)c3ccnc(-c4cccc(CO)c4)c3o2)CC1	i
O=C1CO[C@H]2CCN(Cc3cccc(OC(F)(F)F)c3)CC[C@@H]2N1Cc1ccccc1	i
O=C(NCc1cccc(F)c1)c1c(OCC2CC2)cc(=O)n2c1CCCCC2	3.3%
COCCn1ncc(N2CCC(NC(=O)c3cc(C)cc(C)c3)CC2)cc1=O	i
O=C(c1ccccc1)N1CCCC(c2nn[nH]n2)C1 (stereo not given)	49.9%
SMILES	Pf Dd2 growth
CCOC(=O)C1CCN(CCC(=O)Nc2ccc(OC)cc2)CC1	82.6%
Cc1cc(C)cc(NC(=O)N(C)CC2CCOCC2)c1	5.1%
CCc1ccc(CN2C[C@@H]3C(=O)N(CCOC)C(=O)[C@@H]3C2)cc1	17.2%
O=C(Nc1ccccc1)N1CCc2c(c3ccccc3n2CC2CC2)C1	-18.0%
NCCc1cccc(CN2CCC(Oc3cccc(F)c3)CC2)c1	10µM*
O=C(c1ccc(F)cc1)N1CCCC(c2nn(-c3ccc(F)cc3)c(=O)[nH]2)C1 (stereo not given)	-22.2%
CC(=O)N1CCC(N2CCC[C@H]2c2nc(-c3ccc(N4CCC(C(N)=O)CC4)nc3)no2)CC1	i
COc1ccccc1CCN1CCC(CN(C)Cc2n[nH]c(C)n2)CC1	13.8%
COCCOC1CN(C2CCN(C(=O)c3ccc(C)nc3)CC2)C12CCCCC2 (stereo not given)	i
COC(=O)Cc1c(C)c2ccc3c(c2oc1=O)CN(Cc1ccccc1Cl)CO3	7.08µM*
Cc1cccc(C(=O)Nc2c(-c3ccccc3)nc3cc(C)ccn23)c1	-4.4%
COc1ccc(C(=O)N[C@@H]2CCC[C@@H]2C(=O)NCCCn2cccn2)cc1	11.2%
CCOC(=O)c1c(NC(=O)COc2ccc(Br)cc2)sc2c1CCCC2	19.9%
O=C(NC1CCN(c2cc(-c3ccc(F)cc3)[nH]n2)C1)c1ccc(Br)cc1 (stereo not given)	i
CCC1Oc2ccc(NC(=O)c3ccccc3F)cc2CN(Cc2ccccc2F)C1=O (stereo not given)	5.62µM*
COc1cccc(CN2Cc3c(CN(C)Cc4ccccc4)nnn3CCC2=O)c1	10µM*
OC1(c2csc(CN3CCOCC3)n2)CCN(Cc2ccc(C(F)(F)F)cc2)CC1	6.9%
CC[C@@]1(O)CCN(c2nc(N)c3cc(OC)c(OC)cc3n2)C[C@H]1O	-4.8%
O=C(NC1CC1)c1cc(Br)cn2ccnc12	5.5%[44.1 µM]
COC1CN(C2CCN(C(=O)c3ccoc3)CC2)C12CCOCC2 (stereo not given)	-24.1%
CN1C[C@@H](NC(=O)c2ccc3c(c2)OCO3)C[C@H]1c1nc(-c2ccc(Cl)cc2)no1	10µM*
CCN1CCCN(S(=O)(=O)c2cc(OC)ccc2OC)CC12CCOCC2	i
